Laboratory results: PubChem BioAssay (Tox21)
Records with an inconclusive call do not appear. Activity calls are given as the source filed them. Unless noted, calls follow the shape of the dose curve; as a rule, active = well fitted curve in the direction sought with a large enough effect in the repeat runs; inconclusive = weak or mixed curves; inactive = no such curve, though single readings can be large; an effect the other way counts as inactive or inconclusive.

Key:
[1] = target: Thyrotropin receptor (Homo sapiens) (UniProt P16473); assay: qHTS assay to identify small molecule antagonists of the thyroid stimulating hormone receptor (TSHR) signaling pathway (AID 1259385; calls by dose curve; also: nearly all actives have a fitted effect of over 20% in size)
How it was run: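 Antagonist mode: compound-treated TSHR-expressing HEK293 cells were stimulated with 1.5 ng/mL TSH (final) in presence of Ro20-1724 for 30 min at RT. HTRF cAMP detection after 1 h; each compound tested at 15 concentrations, triplicate.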

[2] = qHTS assay to identify small molecule agonists of the estrogen receptor alpha (ER-alpha) signaling pathway in the presence of an antagonist - cell viability counter screen (AID 1259386);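 also: cells exposed to compounds for 22 h at 37 °C before the viability read; nearly all actives have a fitted effect of over 30% in size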; also: potency is read from the fitted curve at half-maximal effect; as to activity change, negative = cytotoxicity: series mostly up to about 92 µM
How it was run: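 Read-out: CellTiter-Fluor fluorescence after 1hr reagent incubation, measured in the same wells as the luciferase readout. VM7Luc4E2 cells were exposed to 15 compound concentrations with 10.0nM ICI-182,780 for 22hr at 37C.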

[3] = target: Progesterone receptor (Homo sapiens) (UniProt P06401); assay: qHTS assay to identify small molecule agonists of the progesterone receptor (PR) signaling pathway (AID 1346784; calls by dose curve; also: nearly all actives have a fitted effect of over 30% in size)
How it was run: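 Using charcoal-stripped serum (2%) to limit endogenous steroids, PR-UAS-bla HEK 293T cells received compounds for 16 hr at 37C after 6 hr plating; beta-lactamase FRET fluorescence was recorded following 2 hr substrate loading at room temperature.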

[4] = qHTS assay to identify small molecule antagonists of the progesterone receptor (PR) signaling pathway - cell viability counter screen (AID 1346798); also: series mostly up to about 92 µM; nearly all actives have a fitted effect of over 50% in size
How it was run: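 ATP content as viability readout: CellTiter-Glo luminescence, 30 min room temperature, in PR-UAS-bla HEK293T cells after 16 hr compound/R5020 treatment at 37C and 5% CO2.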

[5] = qHTS assay to identify small molecule agonists of the progesterone receptor (PR) signaling pathway - cell viability counter screen (AID 1346799; calls by dose curve; also: nearly all actives have a fitted effect of over 45% in size)
How it was run: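 Cytotoxicity in PR-bla HEK293T cells: 16 h compound, 37C; CellTiter-Glo added post-FRET read; luminescence after 30 min RT.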

[6] = qHTS assay to identify small molecule antagonists of the TGF-beta/Smad signaling pathway - cell viability counter screen (AID 1346824); also: nearly all actives have a fitted effect of over 50% in size
How it was run: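 Cytotoxicity counter-screen run in the same wells as the beta-lactamase Smad reporter read: CellTiter-Glo luminescence after 30 min at room temperature. HEK 293T SBE-bla cells had 5 hr compound exposure at 37 C with TGF-beta1 (0.25 ng/mL stock).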

[7] = qHTS assay to identify small molecule agonists of the TGF-beta/Smad signaling pathway - cell viability counter screen (AID 1346829); also: top concentration of the series differs between compounds; nearly all actives have a fitted effect of over 45% in size
How it was run: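 Here the cytotoxicity of library compounds is measured in SBE-bla HEK 293T cells treated for 5 hr, using CellTiter-Glo added to wells already read for the beta-lactamase reporter.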

[8] = qHTS assay to identify small molecule agonists of the TGF-beta/Smad signaling pathway (AID 1346859; active = well fitted activation curve with a large enough effect in the signal ratio in the repeat runs, not every such curve was filed as active; the % refers to the signal ratio; also: series mostly up to about 77 µM)
How it was run: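 Stable Smad binding element-beta-lactamase HEK 293T cells; 5 hr compound exposure at 37 C under 5% CO2; 2 hr room-temperature substrate step; fluorescence excited at 405 nm, collected at 460 nm and 530 nm.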

[9] = target: Thyrotropin-releasing hormone receptor (Homo sapiens) (UniProt P34981); assay: qHTS assay to identify small molecule agonists of the thyrotropin-releasing hormone receptor (TRHR) signaling pathway (AID 1346891; calls by dose curve;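 also: HEK293 cells expressing TRHR with calcium dye readout; series mostly up to about 58 µM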)
How it was run: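 In 1536-format, 1500 TRHR-Hek293 cells per well grew 18 h, took up calcium dye for 2 h at 37 °C, received compound, and were read kinetically; 15-point titrations, triplicates.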

[10] = Human pregnane X receptor (PXR) small molecule agonists, qHTS cell viability counter screen (AID 1346977); also: nearly all actives have a fitted effect of over 50% in size
How it was run: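 Readout is CellTiter-Fluor fluorescence from PXR-Luc HepG2 cells. Plated cells rested 5hr, then were treated with compounds for 24hr at 37C and 5% CO2, with reagent present during the last hour.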

[11] = Caspase-3/7 induction in HepG2 cells by small molecules, qHTS assay (AID 1346978); also: nearly all actives have a fitted effect of over 15% in size
How it was run: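 Caspase-3/7 induction was measured by Caspase-Glo 3/7 luminescence (30 min, room temperature) after a 17 hr compound exposure of wild-type HepG2 cells seeded at 2,000 per well and pre-incubated 5 hr.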

[12] = Caspase-3/7 induction in CHO-K1 cells by small molecules, qHTS assay (AID 1346980); also: nearly all actives have a fitted effect of over 15% in size
How it was run: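 Luminescent Caspase-Glo 3/7 read (30min, room temperature) quantified apoptosis induction. Cells were wild-type CHO-K1, treated with compound for 17hr at 37 C and 5% CO2.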

[13] = Caspase-3/7 induction in HepG2 cells by small molecules, qHTS cell viability counter screen (AID 1346981); also: nearly all actives have a fitted effect of over 30% in size; also: potency is read from the fitted curve at half-maximal effect; as to activity change, negative = cytotoxicity: series mostly up to about 92 µM
How it was run: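 Fluorescence read-out of live-cell protease activity (CellTiter-Fluor) after 1 hr with reagent. This was measured in the same wells as the caspase-3/7 luminescence, on HepG2 cells exposed to DMSO-dissolved compounds for 16 hr at 37 C.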

[14] = target: Nuclear receptor subfamily 1 group I member 2 (Homo sapiens) (UniProt O75469); assay: Human pregnane X receptor (PXR) small molecule agonists, qHTS assay (AID 1346982); also: nearly all actives have a fitted effect of over 35% in size; also: potency is read from the fitted curve at half-maximal effect
How it was run: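 HepG2 PXR-Luc reporter line, 5% charcoal-stripped FBS; 5 hr pre-incubation, compound (DMSO) 24 hr at 37 C/5% CO2; ONE-Glo 30 min RT; luminescence read-out.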

[15] = target: Thyrotropin-releasing hormone receptor (Homo sapiens) (UniProt P34981); assay: qHTS assay to identify small molecule antagonists of the thyrotropin-releasing hormone receptor (TRHR) signaling pathway (AID 1346877; active = well fitted inhibition curve with a large enough effect in the repeat runs, not every such curve was filed as active; also: series mostly up to about 51 µM)
How it was run: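 HEK293/TRHR cells, 18 h, 37 °C; Ca2+ dye 2 h; cpd 5 min RT; TRH 1 nM final; fluorescence read 3 min, 1 s intervals; 15 concs, triplicate.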

[16] = Caspase-3/7 induction in CHO-K1 cells by small molecules, qHTS cell viability counter screen (AID 1346979); also: nearly all actives have a fitted effect of over 35% in size
How it was run: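 To flag cytotoxic compounds, treated CHO-K1 wild-type cells were given CellTiter-Fluor at 16hr and read fluorescently after 1hr at 37C; the caspase-3/7 luminescence was measured in these same wells.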

[17] = target: Progesterone receptor (Homo sapiens) (UniProt P06401); assay: qHTS assay to identify small molecule antagonists of the progesterone receptor (PR) signaling pathway (AID 1346795; active = well fitted inhibition curve with a large enough effect in the signal ratio in the repeat runs, not every such curve was filed as active; the % refers to the signal ratio)
How it was run: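 Inhibition of R5020-induced (1 nM final) beta-lactamase reporter signal in PR-UAS-bla HEK293T cells was scored by FRET fluorescence after overnight (16 hr) compound treatment.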

[18] = target: Nuclear receptor subfamily 1 group I member 2 (Rattus norvegicus) (UniProt Q9R1A7); assay: Rat pregnane X receptor (rPXR) activation by small molecules, qHTS assay (AID 1346983); conditions: rPXR luciferase reporter cells, One-Glo luminescence, 24 h; hits give high values; also: nearly all actives have a fitted effect of over 20% in size
How it was run: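 Luminescent readout (One-Glo luciferase, 30 min room temperature) followed 24 hr compound treatment at 37 C of rPXR cells plated 2,000 per well and preincubated 5hr; qHTS format with compounds delivered in DMSO.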

[19] = target: Nuclear receptor subfamily 1 group I member 2 (Homo sapiens) (UniProt O75469); assay: CYP3A4 induction through human pregnane X receptor (PXR) by small molecules, qHTS assay (AID 1346984); also: nearly all actives have a fitted effect of over 40% in size
How it was run: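 HepG2-derived DPX-2 line carrying PXR plus a CYP3A4-promoter luciferase reporter; cells plated 5 hr, compound-exposed 24 hr at 37C. CYP3A4 activity probed with 3uM (final) Luciferin-IPA for 3hr, then luciferase read after One-Glo.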

[20] = target: Nuclear receptor subfamily 1 group I member 2 (Homo sapiens) (UniProt O75469); assay: Human pregnane X receptor (PXR) activation by small molecules, qHTS assay (AID 1346985); also: nearly all actives have a fitted effect of over 40% in size
How it was run: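 DPX-2 cells (HepG2 co-transfected with a PXR response element and a CYP3A4-promoter luciferase construct) were seeded at 2,000 per well, rested 5 hr at 37C, then exposed to DMSO-dissolved compounds for 24 hr. Activation was read as luciferase luminescence.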
% is scaled to controls: 0 for no effect and ±100 for the full control effect.

Thyrotropin-releasing hormone receptor (Homo sapiens), sequence (P34981 whole entry, looked up): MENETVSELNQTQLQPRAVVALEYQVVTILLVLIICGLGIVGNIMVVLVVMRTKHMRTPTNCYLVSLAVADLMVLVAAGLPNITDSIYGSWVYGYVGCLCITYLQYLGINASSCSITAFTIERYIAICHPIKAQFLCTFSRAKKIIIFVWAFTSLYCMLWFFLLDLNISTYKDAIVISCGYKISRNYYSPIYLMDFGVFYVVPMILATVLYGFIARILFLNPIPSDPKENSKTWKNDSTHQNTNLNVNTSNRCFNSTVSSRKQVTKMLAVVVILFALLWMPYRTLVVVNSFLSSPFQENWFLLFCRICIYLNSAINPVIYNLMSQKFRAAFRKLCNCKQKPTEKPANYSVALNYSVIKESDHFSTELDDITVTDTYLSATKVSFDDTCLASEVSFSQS
Thyrotropin receptor (Homo sapiens), sequence (P16473 whole entry, looked up): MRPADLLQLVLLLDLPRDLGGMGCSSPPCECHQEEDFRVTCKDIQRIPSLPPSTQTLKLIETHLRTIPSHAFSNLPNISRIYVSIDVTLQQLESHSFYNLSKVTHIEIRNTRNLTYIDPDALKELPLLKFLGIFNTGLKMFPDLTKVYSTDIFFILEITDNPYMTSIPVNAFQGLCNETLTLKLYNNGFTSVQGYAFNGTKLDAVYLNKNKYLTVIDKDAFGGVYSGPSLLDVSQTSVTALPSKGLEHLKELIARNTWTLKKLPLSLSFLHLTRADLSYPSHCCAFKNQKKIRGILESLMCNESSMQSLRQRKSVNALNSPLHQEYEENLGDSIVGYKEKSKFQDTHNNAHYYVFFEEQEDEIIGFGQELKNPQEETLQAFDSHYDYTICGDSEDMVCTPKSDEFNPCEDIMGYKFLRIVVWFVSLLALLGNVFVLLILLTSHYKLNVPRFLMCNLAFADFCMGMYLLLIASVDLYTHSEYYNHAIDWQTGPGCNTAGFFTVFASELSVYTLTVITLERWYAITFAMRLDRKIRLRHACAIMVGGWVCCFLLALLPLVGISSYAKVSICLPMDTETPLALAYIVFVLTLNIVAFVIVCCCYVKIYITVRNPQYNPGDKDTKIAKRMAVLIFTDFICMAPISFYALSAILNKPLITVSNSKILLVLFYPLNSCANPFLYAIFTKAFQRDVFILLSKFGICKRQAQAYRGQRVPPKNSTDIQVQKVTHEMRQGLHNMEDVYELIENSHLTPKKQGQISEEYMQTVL
Progesterone receptor (Homo sapiens), sequence (P06401 whole entry, looked up): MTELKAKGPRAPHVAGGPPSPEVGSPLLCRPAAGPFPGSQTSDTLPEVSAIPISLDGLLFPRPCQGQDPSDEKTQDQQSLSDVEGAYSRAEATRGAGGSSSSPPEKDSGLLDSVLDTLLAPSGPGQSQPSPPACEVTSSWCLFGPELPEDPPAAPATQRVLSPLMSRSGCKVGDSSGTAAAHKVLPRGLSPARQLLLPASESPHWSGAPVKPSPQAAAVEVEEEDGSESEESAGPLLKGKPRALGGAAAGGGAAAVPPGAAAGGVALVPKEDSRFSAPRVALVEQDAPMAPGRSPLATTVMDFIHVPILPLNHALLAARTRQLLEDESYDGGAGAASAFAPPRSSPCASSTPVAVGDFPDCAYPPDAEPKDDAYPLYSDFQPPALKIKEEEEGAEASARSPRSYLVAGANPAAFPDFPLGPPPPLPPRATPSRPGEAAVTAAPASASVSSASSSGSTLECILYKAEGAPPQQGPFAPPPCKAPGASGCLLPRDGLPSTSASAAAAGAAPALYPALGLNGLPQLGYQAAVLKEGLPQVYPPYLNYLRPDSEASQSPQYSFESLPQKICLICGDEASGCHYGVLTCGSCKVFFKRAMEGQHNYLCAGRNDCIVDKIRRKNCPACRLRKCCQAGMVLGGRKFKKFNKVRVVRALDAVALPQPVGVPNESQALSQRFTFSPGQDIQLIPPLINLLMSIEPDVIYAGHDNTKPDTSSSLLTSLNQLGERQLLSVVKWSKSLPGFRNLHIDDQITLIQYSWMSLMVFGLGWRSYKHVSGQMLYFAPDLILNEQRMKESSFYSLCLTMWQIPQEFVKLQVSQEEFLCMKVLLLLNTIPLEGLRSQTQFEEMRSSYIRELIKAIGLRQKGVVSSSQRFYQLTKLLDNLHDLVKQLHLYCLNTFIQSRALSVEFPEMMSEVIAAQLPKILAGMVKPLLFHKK
Nuclear receptor subfamily 1 group I member 2 (Homo sapiens), sequence (O75469 whole entry, looked up): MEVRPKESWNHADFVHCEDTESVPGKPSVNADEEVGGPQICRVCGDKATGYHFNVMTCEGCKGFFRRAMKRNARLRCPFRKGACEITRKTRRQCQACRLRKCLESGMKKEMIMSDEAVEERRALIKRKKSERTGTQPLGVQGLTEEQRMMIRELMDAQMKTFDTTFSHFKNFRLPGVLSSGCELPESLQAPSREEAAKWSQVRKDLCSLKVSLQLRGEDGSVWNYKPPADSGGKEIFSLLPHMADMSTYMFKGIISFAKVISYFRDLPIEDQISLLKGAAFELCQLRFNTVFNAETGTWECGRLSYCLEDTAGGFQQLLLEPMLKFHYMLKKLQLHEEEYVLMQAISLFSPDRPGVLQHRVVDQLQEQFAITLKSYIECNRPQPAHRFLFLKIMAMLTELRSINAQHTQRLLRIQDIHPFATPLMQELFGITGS
Nuclear receptor subfamily 1 group I member 2 (Rattus norvegicus), sequence (Q9R1A7 whole entry, looked up): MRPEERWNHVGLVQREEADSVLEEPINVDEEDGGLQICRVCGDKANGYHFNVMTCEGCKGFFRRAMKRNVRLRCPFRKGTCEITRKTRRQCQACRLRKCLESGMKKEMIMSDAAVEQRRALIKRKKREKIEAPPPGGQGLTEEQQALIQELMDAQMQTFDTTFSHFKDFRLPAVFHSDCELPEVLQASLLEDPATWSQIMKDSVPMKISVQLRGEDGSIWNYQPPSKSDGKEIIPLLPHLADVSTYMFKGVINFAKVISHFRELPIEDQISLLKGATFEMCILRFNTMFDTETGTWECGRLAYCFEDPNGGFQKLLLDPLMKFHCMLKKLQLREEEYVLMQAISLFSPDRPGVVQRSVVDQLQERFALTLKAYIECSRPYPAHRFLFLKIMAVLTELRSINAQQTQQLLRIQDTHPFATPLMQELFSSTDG

Cc1cccc2nccnc12
inactive: outcome [1] | Potency [2] | Potency [3] | Potency [4] | Potency [5] | outcome [6] | outcome [7] | outcome [8] | outcome [9] | Potency [10] | Potency [11] | outcome [12] | Potency [13] | Potency [14]

CCNC(=O)C1CC(C)CCC1C(C)C (stereo not drawn)
inactive: outcome [1] | Potency [2] | Potency [3] | Potency [4] | Potency [5] | outcome [6] | outcome [7] | outcome [8] | outcome [15] | outcome [9] | Potency [16] | Potency [13]

OCCCCC(O)CO (stereo not drawn)
inactive: outcome [1] | Potency [2] | Potency [3] | Potency [17] | Potency [4] | outcome [6] | outcome [8] | outcome [15] | outcome [9] | Potency [10] | Potency [11] | Potency [16] | outcome [12] | Potency [13]

Cc1ccc(S(=O)(=O)O)c(C)c1
inactive: outcome [1] | Potency [2] | Potency [3] | Potency [17] | Potency [4] | outcome [6] | outcome [7] | outcome [8] | outcome [15] | outcome [9] | Potency [10] | Potency [11] | outcome [12] | Potency [13] | Potency [14]

CC(=O)Nc1ccc(S(=O)(=O)Nc2ccc([N+](=O)[O-])cc2)cc1
active: Potency [2] 23.7 µM | Potency [13] 29.8 µM
inactive: outcome [1] | Potency [3] | Potency [17] | Potency [5] | outcome [7] | outcome [8] | outcome [9] | Potency [11] | outcome [12] | Potency [14] | max activation [18] -3.2% | Potency [19] | Potency [20]

COC(=O)CCCCCCCC(=O)OC
inactive: outcome [1] | Potency [2] | Potency [3] | Potency [17] | Potency [4] | outcome [6] | outcome [7] | outcome [8] | outcome [15] | outcome [9] | Potency [10] | Potency [11] | Potency [16] | outcome [12] | Potency [13] | Potency [14]

COC(=O)C1CC(=O)C(C(=O)OC)CC1=O (stereo not drawn)
inactive: activity change, negative = inhibition [1] 0.232% [at 8.39 µM] | activity change, negative = cytotoxicity [2] 1.85% [at 8.39 µM] | activation [3] 15.8% [at 8.39 µM] | activity change, negative = inhibition [17] 5.34% [at 8.39 µM] | activity change, negative = cytotoxicity [4] 15.1% [at 8.39 µM] | activation [8] 5.28% [at 6.97 µM] | activation [9] 0.0574% [at 5.23 µM] | caspase activation [11] 0.89% [at 8.39 µM] | activity change, negative = cytotoxicity [16] 8.06% [at 8.39 µM] | caspase-3/7 activation [12] 0.641% [at 8.39 µM] | activity change, negative = cytotoxicity [13] 9.03% [at 8.39 µM] | activation [14] 2.25% [at 8.39 µM]

BrCc1cccc(Oc2ccccc2)c1
inactive: outcome [1] | Potency [2] | Potency [3] | Potency [4] | Potency [5] | outcome [6] | outcome [7] | outcome [8] | outcome [15] | outcome [9] | Potency [11] | Potency [16] | outcome [12]
active: Potency [14] 61.1 µM

N[C@@H](CCC(=O)Nc1ccc([N+](=O)[O-])cc1)C(=O)O
inactive: outcome [1] | Potency [2] | Potency [3] | Potency [4] | Potency [5] | outcome [6] | outcome [7] | outcome [8] | outcome [15] | outcome [9] | Potency [11] | Potency [16] | outcome [12] | Potency [14]
active: Potency [13] 54.5 µM

CC1(C)S[C@@H]2[C@H](N=CN3CCCCCC3)C(=O)N2[C@H]1C(=O)O
inactive: outcome [1] | Potency [2] | Potency [3] | Potency [4] | outcome [6] | outcome [7] | outcome [8] | outcome [15] | outcome [9] | Potency [10] | Potency [16] | outcome [12] | Potency [13] | Potency [14] | Potency [19] | Potency [20]

O=C(/N=N/C(=O)OCc1ccccc1)OCc1ccccc1
active: Potency [14] 30.6 µM
inactive: outcome [1] | Potency [2] | Potency [3] | Potency [4] | Potency [5] | outcome [7] | outcome [8] | outcome [9] | Potency [11] | Potency [16] | outcome [12] | Potency [13]

CCO[Si](CCCS)(OCC)OCC
inactive: outcome [1] | Potency [2] | Potency [3] | Potency [4] | Potency [5] | outcome [7] | outcome [8] | outcome [15] | outcome [9] | Potency [11] | Potency [16] | Potency [13] | Potency [14]

CC(=O)NCc1c(I)c(NC(C)=O)c(I)c(C(=O)O)c1I
inactive: outcome [1] | Potency [2] | Potency [3] | Potency [4] | Potency [5] | outcome [6] | outcome [7] | outcome [8] | outcome [15] | outcome [9] | Potency [10] | Potency [11] | outcome [12] | Potency [13] | Potency [14] | Potency [19] | Potency [20]

CCN(CC)CC(=O)Nc1c(C)cccc1C
inactive: outcome [1] | Potency [2] | Potency [3] | Potency [4] | Potency [5] | outcome [6] | outcome [8] | outcome [9] | Potency [10] | Potency [11] | outcome [12] | Potency [13]
